# Measurements from PubChem BioAssay (NCATS).
# Records with an inconclusive call do not appear. Entries that show only a call come without a potency. The source made the active and inactive calls. Unless noted, calls come from the whole dose curve; as a rule, active = well fitted curve in the direction sought with a large enough effect; inconclusive = small, poorly fitted or top-dose-only effect, or another doubt; inactive = no such curve, though single readings can be large; an effect the other way counts as inactive or inconclusive.
# Assays:
# [1] = biological target: Ubiquitin carboxyl-terminal hydrolase 2 (Homo sapiens) (UniProt O75604); test: qHTS Validation Assay for Inhibitors of Ubiquitin-specific Protease USP2a Using CHOP2 as the Reporter (AID 463106)
# Procedure, shortened: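 Readout was coupled fluorescence (Ex 485/Em 531 nm), read 60 min after adding 25 nM final Ub-CHOP2 and 25 nM reporter substrate. Beforehand, 10 nM final USP2 core had 30 min at RT with compound in pH 8.0 buffer. Curves were fitted after normalization to NEM and flagged for artifacts using time-zero reads.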
# [2] = biological target: DNA polymerase III PolC-type (Bacillus subtilis (strain 168)) (UniProt P13267); test: qHTS Validation Assay for the Inhibitors of DNA Replication in Gram-Positive Bacteria (AID 485295);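 note: reconstituted holoenzyme with PolC plus beta clamp SSB and primase; PicoGreen fluorescence of double-stranded DNA made on primed circular M13 template; series mostly up to about 57 µM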
# Procedure, shortened: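 First, compound is mixed with the reconstituted replication complex and held at room temperature. Next, circular single-stranded M13Gori with nucleotides starts synthesis. Finally, PicoGreen in EDTA halts the reaction and stains double-stranded product for fluorescence reading.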
# [3] = biological target: Tumor susceptibility gene 101 protein (Homo sapiens) (UniProt Q99816); test: qHTS Validation Assay for Iinhibitors of HIV-1 Budding by Blocking the Interaction of PTAP/TSG101 (AID 485342; calls by dose curve)
# Procedure, shortened: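 Binding of a FITC-tagged PTAP-motif peptide (50 nM) to the Tsg101 binding domain (10 uM) is monitored by fluorescence polarization. Compounds are pin-delivered before peptide addition, and incubation runs 20 min at room temperature.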
# [4] = biological target: Beta-2 adrenergic receptor (Homo sapiens) (UniProt P07550); test: qHTS validation assay of beta-arrestin-biased ligands of beta2-adrenergic receptor (AID 485366)
# Procedure, shortened: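 Screening used a titration range of up to 46 microM in a beta-arrestin recruitment Tango luciferase assay. Cells in 1% FBS medium were treated 18 hr at 37 degrees C, and luminescence was normalized to %Activity.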
# [5] = biological target: ATP-dependent 6-phosphofructokinase (Trypanosoma brucei brucei) (UniProt O15648); test: qHTS Validation Assay to Find Inhibitors of T. brucei phosphofructokinase (AID 485368); note: potency is the fitted concentration of half-maximal effect
# Procedure, shortened: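 PFK-generated ADP was measured after 45 min at room temperature using ADP-Glo. The reaction contained 0.5 mM F6P and 0.1 mM ATP.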
# [6] = biological target: Thioredoxin reductase 1, cytoplasmic (Rattus norvegicus) (UniProt O89049); test: qHTS Assay for Substrates of Mammalian Selenoprotein Thioredoxin Reductase 1 (TrxR1) (AID 488772);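 note: series mostly up to about 57 µM; a drop in NADPH fluorescence below the no-compound background marks a TrxR1 substrate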
# Procedure, shortened: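 In this dual-purpose format, potential substrates are identified from the first fluorescence read after selenite addition, not from the 8-minute delta. Rat enzyme is preincubated with NADPH and then with compound at ~22 deg C.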
# [7] = biological target: Thioredoxin reductase 1, cytoplasmic (Rattus norvegicus) (UniProt O89049); test: qHTS Assay for Inhibitors of Mammalian Selenoprotein Thioredoxin Reductase 1 (TrxR1) (AID 488773); settings: Potency: inhibition; note: nearly all actives have a fitted effect of over 40% in size; note: potency is the fitted concentration of half-maximal effect
# Procedure, shortened: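 Inhibition is scored from the loss of NADPH fluorescence between first and last reads of an 8-min kinetic run. Selenite (400 uM) was the substrate, added after 15 min compound preincubation at room temperature.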
# [8] = biological target: Flap endonuclease 1 (Homo sapiens) (UniProt P39748); test: qHTS Validation Assay for the Inhibitors of Human Flap endonuclease 1 (FEN1) (AID 488816)
# Procedure, shortened: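 qHTS format: compounds and 10 nM FEN1 incubated 15 min at room temperature before adding 50 nM substrate. Cleavage followed by reads at 0 and 15 min; normalized data fitted to a four-parameter Hill curve.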
# [9] = biological target: M-phase phosphoprotein 8 (Homo sapiens) (UniProt Q99549); test: qHTS Validation Assay for Inhibitors for MPP8 Chromodomain Interactions with Methylated Histone Tails (AID 488949); note: nearly all actives have a fitted effect of over 55% in size; note: potency is the fitted concentration of half-maximal effect
# Procedure, shortened: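 50 nM MPP8 + 50 nM b-H3K9me3 peptide, PBS pH 7.4/0.01% Tween-20, 30 min RT; + cpd 30 min RT; + AlphaScreen donor/Ni-chelate acceptor beads 10 ug/mL final, 30 min dark; luminescence read.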
# [10] = biological target: Chromobox protein homolog 1 (Homo sapiens) (UniProt P83916); test: qHTS Validation Assay for Inhibitors of HP1-beta Chromodomain Interactions with Methylated Histone Tails (AID 488953); note: nearly all actives have a fitted effect of over 50% in size; note: potency is the fitted concentration of half-maximal effect
# Procedure, shortened: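 AlphaScreen proximity readout: streptavidin donor and Ni-chelate acceptor beads, 10 ug/mL final, 30 min dark, RT. Complex of 50 nM HP1-beta and 50 nM b-H3(1-18)K9me3 formed 30 min, then compound-treated 30 min; PBS pH 7.4/0.01% Tween-20.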
# [11] = biological target: Methanococcus maripaludis chaperonin (MmCpn) (UniProt Q6LX38); test: High-Throughput Screening for Modulators of Cytosolic Chaperonin Activity: MmCpn Primary Screen (AID 488978);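 note: 50 nM MmCpn enzyme hydrolysing 30 µM ATP at 37 °C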
# Procedure, shortened: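 Steps: chaperonin 50 nM final; add compound, 5 min RT; start with ATP, 30 uM final; hold 10 min at 37C; add ADP Transcreener HTRF reagent, 5 min; read ex 320, em 590 and 665 nm.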
# [12] = biological target: D(1A) dopamine receptor (Homo sapiens) (UniProt P21728); test: HTS Assay for Allosteric Agonists of the Human D1 Dopamine Receptor: Primary Screen for Agonists (AID 488981); note: potency is the fitted concentration of half-maximal effect
# Procedure, shortened: (§1)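 Calcium flux in an inducible, force-coupled HEK293 Trex D1 line (overnight at 30 C): agonist mode is the 180 s kinetic read after compound; potentiator mode is the following 180 s read after dopamine at EC20.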
# [13] = biological target: D(1A) dopamine receptor (Homo sapiens) (UniProt P21728); test: HTS Assay for Allosteric Agonists of the Human D1 Dopamine Receptor: Primary Screen for Potentiators (AID 488982)
# Procedure, shortened: as §1
# [14] = biological target: D(1A) dopamine receptor (Homo sapiens) (UniProt P21728); test: HTS Assay for Allosteric Agonists of the Human D1 Dopamine Receptor: Primary Screen for Antagonists (AID 488983);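 note: calcium flux response to an EC80 dopamine challenge measured with no-wash dye; nearly all actives have a fitted effect of over 65% in size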
# Procedure, shortened: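 Calcium flux readout, no-wash dye, inducible HEK293 T-REx D1 line (force-coupled). Compound added after 10 s baseline, 180 s kinetic read; then dopamine at EC80, further 180 s read.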
# [15] = biological target: Transient receptor potential cation channel subfamily V member 1 (Homo sapiens) (UniProt Q8NER1); test: HTS Assay for Compounds that Act as Enhancers of the Vanilloid Receptor 1 (AID 488979)
# Procedure, shortened: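 Calcium influx kinetics via Fluo-8 (480/520 nm) in TRPV1-expressing cells, 2000/well cultured overnight at 35.5C. Compound-alone read 3 min (agonist phase), followed by EC20 capsaicin challenge for 2 min (enhancer phase).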
# [16] = Quantitative high throughput screen for delayed death inhibitors of the malarial parasite plastid, 96 hour incubation (AID 488745);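 note: luciferase-expressing P. falciparum in erythrocytes at 2% hematocrit and 0.1% parasitemia; series mostly up to about 29 µM; nearly all actives have a fitted effect of over 70% in size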
# Procedure, shortened: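 Luciferase-expressing P. falciparum, infected RBCs 2% Hct/0.1% parasitemia (final); 96 h cpd exposure, 37 C, 5% CO2; RPMI 1640 + 0.5% Albumax, bicarbonate, gentamycin. Readout: luminescence loss = growth inhibition.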
# [17] = Quantitative high throughput screen for delayed death inhibitors of the malarial parasite plastid, 48 hour incubation (AID 488752); note: nearly all actives have a fitted effect of over 65% in size
# Procedure, shortened: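 Luciferase-expressing P. falciparum in RBCs, 2% Hct, 0.1% parasitemia final; RPMI 1640 + 0.5% Albumax; 48 h, 37 C, 5% CO2; luminescence readout, signal drop = growth inhibition.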
# ATP-dependent 6-phosphofructokinase (Trypanosoma brucei brucei), sequence (O15648 whole entry, looked up): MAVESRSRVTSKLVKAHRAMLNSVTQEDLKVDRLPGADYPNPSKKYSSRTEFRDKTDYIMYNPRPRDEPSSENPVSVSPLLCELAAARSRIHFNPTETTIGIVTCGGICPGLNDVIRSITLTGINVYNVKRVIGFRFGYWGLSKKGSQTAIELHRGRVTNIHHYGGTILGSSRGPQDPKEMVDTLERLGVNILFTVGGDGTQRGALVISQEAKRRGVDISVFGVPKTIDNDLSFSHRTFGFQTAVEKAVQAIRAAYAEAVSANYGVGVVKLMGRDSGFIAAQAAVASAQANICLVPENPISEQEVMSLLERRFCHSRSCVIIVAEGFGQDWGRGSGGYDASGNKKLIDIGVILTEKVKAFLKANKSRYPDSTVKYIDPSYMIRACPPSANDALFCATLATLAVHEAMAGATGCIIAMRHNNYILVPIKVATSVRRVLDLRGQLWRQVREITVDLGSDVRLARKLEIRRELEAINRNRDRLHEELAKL
# Thioredoxin reductase 1, cytoplasmic (Rattus norvegicus), sequence (O89049 whole entry, looked up): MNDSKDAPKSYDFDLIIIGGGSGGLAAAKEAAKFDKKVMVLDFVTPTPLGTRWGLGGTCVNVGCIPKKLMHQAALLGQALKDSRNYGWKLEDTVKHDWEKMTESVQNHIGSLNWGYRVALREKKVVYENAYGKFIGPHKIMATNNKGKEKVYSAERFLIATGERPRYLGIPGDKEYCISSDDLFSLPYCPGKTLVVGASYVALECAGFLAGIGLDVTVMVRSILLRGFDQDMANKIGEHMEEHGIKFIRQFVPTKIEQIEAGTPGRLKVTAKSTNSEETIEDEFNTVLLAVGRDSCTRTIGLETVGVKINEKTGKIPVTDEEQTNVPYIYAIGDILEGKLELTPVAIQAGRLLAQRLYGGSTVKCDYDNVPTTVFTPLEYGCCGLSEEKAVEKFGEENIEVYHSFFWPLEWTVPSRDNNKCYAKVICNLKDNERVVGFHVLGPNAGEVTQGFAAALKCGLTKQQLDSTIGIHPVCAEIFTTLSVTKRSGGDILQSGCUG
# DNA polymerase III PolC-type (Bacillus subtilis (strain 168)), sequence (P13267 whole entry, looked up): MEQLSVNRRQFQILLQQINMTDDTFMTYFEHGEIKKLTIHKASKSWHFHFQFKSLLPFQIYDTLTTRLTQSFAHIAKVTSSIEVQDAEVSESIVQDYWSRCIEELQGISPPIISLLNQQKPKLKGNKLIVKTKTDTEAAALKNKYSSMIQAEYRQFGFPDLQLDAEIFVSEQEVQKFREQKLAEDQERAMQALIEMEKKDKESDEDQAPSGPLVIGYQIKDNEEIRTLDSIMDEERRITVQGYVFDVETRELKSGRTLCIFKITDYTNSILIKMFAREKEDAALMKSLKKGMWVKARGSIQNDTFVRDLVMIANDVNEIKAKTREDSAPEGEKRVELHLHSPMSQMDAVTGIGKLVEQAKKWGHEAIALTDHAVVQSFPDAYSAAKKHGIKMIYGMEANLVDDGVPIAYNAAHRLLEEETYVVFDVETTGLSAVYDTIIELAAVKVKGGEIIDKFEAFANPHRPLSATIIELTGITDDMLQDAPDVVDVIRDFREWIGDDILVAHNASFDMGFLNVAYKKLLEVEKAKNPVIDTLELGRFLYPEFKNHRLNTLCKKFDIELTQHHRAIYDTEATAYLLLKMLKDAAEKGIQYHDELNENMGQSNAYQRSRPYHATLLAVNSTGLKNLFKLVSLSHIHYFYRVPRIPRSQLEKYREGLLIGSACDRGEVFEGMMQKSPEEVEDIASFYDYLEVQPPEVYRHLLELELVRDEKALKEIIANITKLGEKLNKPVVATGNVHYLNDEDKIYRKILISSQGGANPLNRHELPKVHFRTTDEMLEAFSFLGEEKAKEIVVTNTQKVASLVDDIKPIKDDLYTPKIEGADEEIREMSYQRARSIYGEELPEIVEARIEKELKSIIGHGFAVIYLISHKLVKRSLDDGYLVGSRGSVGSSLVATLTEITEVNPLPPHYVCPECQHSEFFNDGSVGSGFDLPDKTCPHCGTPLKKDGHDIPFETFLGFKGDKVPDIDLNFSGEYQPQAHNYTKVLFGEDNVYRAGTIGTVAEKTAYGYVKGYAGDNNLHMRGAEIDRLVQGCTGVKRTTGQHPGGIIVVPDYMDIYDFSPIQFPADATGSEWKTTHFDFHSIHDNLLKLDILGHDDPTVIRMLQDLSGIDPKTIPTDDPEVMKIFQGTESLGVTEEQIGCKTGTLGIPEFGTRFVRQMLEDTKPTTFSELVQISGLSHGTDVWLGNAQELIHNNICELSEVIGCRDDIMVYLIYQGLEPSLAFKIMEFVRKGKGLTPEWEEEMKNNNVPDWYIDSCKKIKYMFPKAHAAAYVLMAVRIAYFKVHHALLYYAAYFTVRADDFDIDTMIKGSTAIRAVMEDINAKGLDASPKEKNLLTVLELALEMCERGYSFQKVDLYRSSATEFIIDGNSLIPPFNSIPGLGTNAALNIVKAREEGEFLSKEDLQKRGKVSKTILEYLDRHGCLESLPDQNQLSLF
# Beta-2 adrenergic receptor (Homo sapiens), sequence (P07550 whole entry, looked up): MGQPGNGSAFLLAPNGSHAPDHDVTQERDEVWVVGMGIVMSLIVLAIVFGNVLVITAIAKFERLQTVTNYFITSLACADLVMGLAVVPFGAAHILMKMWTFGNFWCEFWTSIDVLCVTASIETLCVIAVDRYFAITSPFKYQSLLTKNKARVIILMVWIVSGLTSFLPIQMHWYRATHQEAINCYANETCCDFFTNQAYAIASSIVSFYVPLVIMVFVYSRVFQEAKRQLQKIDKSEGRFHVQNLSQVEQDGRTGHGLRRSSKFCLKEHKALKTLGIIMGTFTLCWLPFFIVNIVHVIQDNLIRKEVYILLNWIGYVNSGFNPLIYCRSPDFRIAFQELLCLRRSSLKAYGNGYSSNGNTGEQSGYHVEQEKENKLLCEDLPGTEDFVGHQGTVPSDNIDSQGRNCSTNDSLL
# Transient receptor potential cation channel subfamily V member 1 (Homo sapiens), sequence (Q8NER1 whole entry, looked up): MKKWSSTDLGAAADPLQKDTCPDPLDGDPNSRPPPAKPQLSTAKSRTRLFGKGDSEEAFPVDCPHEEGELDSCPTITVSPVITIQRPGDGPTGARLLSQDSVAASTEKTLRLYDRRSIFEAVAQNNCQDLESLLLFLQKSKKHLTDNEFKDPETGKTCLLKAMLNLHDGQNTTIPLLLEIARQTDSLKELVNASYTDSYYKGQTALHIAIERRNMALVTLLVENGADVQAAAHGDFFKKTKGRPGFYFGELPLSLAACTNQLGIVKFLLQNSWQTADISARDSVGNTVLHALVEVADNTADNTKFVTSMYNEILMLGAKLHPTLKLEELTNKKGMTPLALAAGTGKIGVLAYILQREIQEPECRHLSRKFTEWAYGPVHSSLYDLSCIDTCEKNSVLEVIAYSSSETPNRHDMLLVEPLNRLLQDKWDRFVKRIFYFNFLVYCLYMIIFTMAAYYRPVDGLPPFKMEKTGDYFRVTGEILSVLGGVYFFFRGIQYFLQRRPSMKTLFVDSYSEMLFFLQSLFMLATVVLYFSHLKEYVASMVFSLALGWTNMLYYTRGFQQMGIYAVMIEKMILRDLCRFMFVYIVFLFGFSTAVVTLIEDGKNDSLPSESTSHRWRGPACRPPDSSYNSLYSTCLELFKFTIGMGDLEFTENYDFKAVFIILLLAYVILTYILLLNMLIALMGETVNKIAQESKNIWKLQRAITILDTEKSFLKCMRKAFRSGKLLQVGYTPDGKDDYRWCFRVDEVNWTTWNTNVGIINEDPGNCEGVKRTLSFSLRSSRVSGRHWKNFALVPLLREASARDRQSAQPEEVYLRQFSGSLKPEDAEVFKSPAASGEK
# Tumor susceptibility gene 101 protein (Homo sapiens), sequence (Q99816 whole entry, looked up, the tested form may be a part): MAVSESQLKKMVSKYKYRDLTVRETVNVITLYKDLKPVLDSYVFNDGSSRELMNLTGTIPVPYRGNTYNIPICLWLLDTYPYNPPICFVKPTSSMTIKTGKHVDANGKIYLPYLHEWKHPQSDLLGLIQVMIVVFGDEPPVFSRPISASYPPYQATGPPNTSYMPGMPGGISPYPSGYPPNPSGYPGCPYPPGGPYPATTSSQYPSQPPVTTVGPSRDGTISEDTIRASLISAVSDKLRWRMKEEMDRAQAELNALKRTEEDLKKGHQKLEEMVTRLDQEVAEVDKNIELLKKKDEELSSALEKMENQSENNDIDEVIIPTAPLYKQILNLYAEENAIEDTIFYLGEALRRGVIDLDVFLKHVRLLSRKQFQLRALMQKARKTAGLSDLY
# Chromobox protein homolog 1 (Homo sapiens), sequence (P83916 whole entry, looked up): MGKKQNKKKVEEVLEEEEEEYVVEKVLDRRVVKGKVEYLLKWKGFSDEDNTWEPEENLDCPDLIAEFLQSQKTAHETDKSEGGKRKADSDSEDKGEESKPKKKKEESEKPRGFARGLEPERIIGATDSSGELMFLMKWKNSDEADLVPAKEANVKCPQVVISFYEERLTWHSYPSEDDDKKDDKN
# Flap endonuclease 1 (Homo sapiens), sequence (P39748 whole entry, looked up): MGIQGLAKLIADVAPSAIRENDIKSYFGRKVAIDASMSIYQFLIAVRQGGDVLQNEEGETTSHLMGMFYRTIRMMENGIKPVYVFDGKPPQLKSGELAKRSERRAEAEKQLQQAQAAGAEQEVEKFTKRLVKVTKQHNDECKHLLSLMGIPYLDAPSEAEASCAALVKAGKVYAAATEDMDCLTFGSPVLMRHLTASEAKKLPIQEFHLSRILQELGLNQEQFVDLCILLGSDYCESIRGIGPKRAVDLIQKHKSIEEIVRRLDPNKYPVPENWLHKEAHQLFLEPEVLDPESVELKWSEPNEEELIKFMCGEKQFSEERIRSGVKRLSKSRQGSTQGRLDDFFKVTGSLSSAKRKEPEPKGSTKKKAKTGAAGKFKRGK
SMILES,Potency [1],Potency [2],outcome [3],outcome [4],Potency [5],Potency [6],Potency [7],Potency [8],Potency [9],Potency [10],outcome [11],Potency [12],Potency [13],Potency [14],outcome [15],Potency [16],Potency [17]
NC(=S)c1ccc[n+]([C@@H]2O[C@@H](COP(=O)([O-])OP(=O)(O)OC[C@H]3O[C@@H](n4cnc5c(N)ncnc54)[C@H](OP(=O)(O)O)[C@@H]3O)C(O)C2O)c1 (stereo partly drawn),inactive,inactive,inactive,inactive,inactive,inactive,inactive,inactive,inactive,89.1 µM (active),inactive,inactive,inactive,inactive,,,
CNc1ncnc2c1ncn2[C@@H]1O[C@H](CO)[C@@H](O)[C@H]1O,inactive,inactive,inactive,inactive,,inactive,inactive,inactive,inactive,inactive,inactive,inactive,inactive,inactive,,,
NS(=O)(=O)C#Cc1ccccc1,inactive,inactive,inactive,inactive,inactive,inactive,4.74 µM (active),inactive,inactive,inactive,inactive,inactive,,inactive,,,
CN1CCc2cccc3c2C1Cc1ccc(O)c(O)c1-3 (stereo not drawn),inactive,inactive,inactive,inactive,12 µM (active),inactive,9.47 µM (active),,20 µM (active),,inactive,,inactive,,inactive,,
Nc1ncnc2c1ncn2[C@@H]1O[C@H](COP(=O)(O)OP(=O)(O)OP(=O)(O)OP(=O)(O)OC[C@@H]2O[C@H](n3cnc4c(N)ncnc43)[C@@H](O)[C@H]2O)[C@@H](O)[C@H]1O,inactive,inactive,inactive,inactive,,inactive,inactive,inactive,inactive,inactive,inactive,0.562 µM (active),,,,,
O=S(=O)(c1cccc2c(I)cccc12)N1CCCNCC1,inactive,inactive,inactive,inactive,,inactive,,inactive,inactive,,inactive,14.1 µM (active),inactive,,,inactive,inactive
Nc1nc(Cl)nc2c1ncn2[C@@H]1O[C@H](COP(=O)(O)OP(=O)(O)OP(=O)(O)O)[C@@H](O)[C@H]1O,inactive,inactive,inactive,inactive,,inactive,inactive,inactive,inactive,inactive,inactive,,inactive,,,,
CNC(=O)[C@H]1O[C@@H](n2cnc3c(NCc4ccc(N)cc4)ncnc32)[C@H](O)[C@@H]1O,inactive,inactive,inactive,inactive,inactive,inactive,,inactive,inactive,inactive,inactive,inactive,inactive,inactive,,,
O=C1NC(=O)/C(=C/c2ccc3nccnc3c2)S1,inactive,inactive,inactive,inactive,inactive,inactive,inactive,,inactive,inactive,inactive,,inactive,inactive,,,
CCNC(=O)[C@H]1O[C@@H](n2cnc3c(N)nc(NCCc4ccc(CCC(=O)O)cc4)nc32)[C@H](O)[C@@H]1O,inactive,inactive,inactive,inactive,,inactive,inactive,inactive,inactive,inactive,inactive,,,,,,
CCCCC#Cc1nc(NC)c2ncn([C@@H]3O[C@H](CO)[C@@H](O)[C@H]3O)c2n1,inactive,inactive,inactive,inactive,,inactive,inactive,inactive,inactive,inactive,inactive,inactive,inactive,inactive,,,
O=C(O)c1cc([N+](=O)[O-])ccc1NCCCc1ccccc1,inactive,inactive,inactive,inactive,,inactive,inactive,inactive,inactive,inactive,inactive,inactive,,inactive,inactive,inactive,inactive
O=C1O/C(=C/Br)CCC1c1cccc2ccccc12 (stereo not drawn),inactive,inactive,inactive,inactive,,inactive,2.67 µM (active),inactive,inactive,inactive,inactive,,inactive,inactive,inactive,inactive,inactive
